M1 antag: human CHRM1 antagonism. CHO-K1 hM1, Fluo-8 calcium fluorescence, ACh EC80 antagonist. inhibition, % at 3 µM. hit rate 1.3% among 360,000. P11229;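 active means percent inhibition above its own plate's cutoff, namely the mean of that plate's compound wells plus 3 SD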;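 further: peak over basal fluorescence ratio during 140 s after agonist addition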
Target sequence (P11229 whole entry, looked up): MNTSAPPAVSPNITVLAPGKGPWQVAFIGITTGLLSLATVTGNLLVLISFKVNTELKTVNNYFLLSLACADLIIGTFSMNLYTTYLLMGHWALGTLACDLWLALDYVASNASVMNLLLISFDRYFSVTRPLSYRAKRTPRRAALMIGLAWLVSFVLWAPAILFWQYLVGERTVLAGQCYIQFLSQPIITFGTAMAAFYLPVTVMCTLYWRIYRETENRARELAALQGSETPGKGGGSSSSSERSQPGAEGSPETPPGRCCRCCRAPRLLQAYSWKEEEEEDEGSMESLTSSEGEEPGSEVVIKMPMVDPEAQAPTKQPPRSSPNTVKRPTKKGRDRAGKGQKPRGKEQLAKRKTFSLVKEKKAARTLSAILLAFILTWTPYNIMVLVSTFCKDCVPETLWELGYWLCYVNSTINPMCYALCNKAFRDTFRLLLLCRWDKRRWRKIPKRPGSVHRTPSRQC
M1 PAM parental: counter-screen for M1 PAMs: effect in parental CHO-K1 cells; ATP EC20, Fluo-8 calcium fluorescence; 0% at ATP EC20, 100% at ATP max; activation, % at 3 µM; hit rate 0.02% among 360,000; AID 602247;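 active means activation above the run cutoff, the mean activation of all test compounds plus 3 SD, cut at about 40% in these data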;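 further: peak over basal fluorescence ratio in a 140 s read after ATP addition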
M1 PAM: human CHRM1 positive allosteric modulation; P11229; CHO-K1 hM1, Fluo-8 calcium fluorescence, ACh EC20; 0% = ACh EC20, 100% = maximal ACh; activation, % at 3 µM; hit rate 0.088% among 360,000; in the data active means activation above about 19%, passing the limit was not always enough
CHRM1 agonist: activates human CHRM1 receptor; P11229; CHO-K1 hM1, Fluo-8 calcium fluorescence, agonist mode; 0% DMSO, 100% acetylcholine EC100; activation, % at 3 µM; hit rate 0.33% among 360,000; AID 588814;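 active means activation above the run's mean compound activation plus 3 SD, cut at about 16% in these data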;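 further: peak over basal fluorescence ratio within a 140 s kinetic read after compound addition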
CHO-K1 Ca antag: counter-screen for M1 antagonists: effect in parental CHO-K1 cells | AID 602250 | inhibition, % at 3 µM | hit rate 0.6% among 360,000 | ATP-induced calcium, Fluo-8 fluorescence;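 active means inhibition above a per-plate cutoff, the plate's mean sample inhibition plus 3 SD, cut at about 24% in these data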
M1 ag parental: counter-screen for M1 agonists: effect in parental CHO-K1 cells | Fluo-8 calcium fluorescence; scaled to maximal ATP response, vehicle zero | activation, % at 3 µM | hit rate 0.48% among 360,000; in the data active means activation above about 15%;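 further: untransfected CHO-K1 host cells lacking M1 receptor as counterscreen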
Each line names hits and unclear results; the compound was inactive in the other large screens. Only some compounds are listed: those with a hit (about 2.3% of all), similar ones and a draw of the others.

CCc1nc2c(OCC3COc4ccccc4O3)cccn2c1N(C)C(=O)c1cccs1 (stereo not given)	CHO-K1 Ca antag 31.0
CCn1c(SCC(=O)NCc2ccccc2)nc2c(c1=O)SC(C)C2 (stereo not given)	CHO-K1 Ca antag 32
COC(=O)C1=C(C)N(Cc2ccco2)C(=O)/C1=C\c1ccc([N+](=O)[O-])cc1	M1 ag parental 17
CC(=O)N1CCN(c2ccccc2NC(=O)COc2cc(C)ccc2C(C)C)CC1	M1 antag 30
COc1ccccc1N1CCN(C(=O)c2oc3c(c2C)C(=O)CC(C)(C)C3)CC1	CHO-K1 Ca antag 28
O=C(COC(=O)CCS(=O)(=O)c1ccccc1)Nc1ccc(N2CCCCC2)cc1	none
C/C(=N\NC(=O)Cn1c(-c2ccccn2)nc2ccccc21)c1ccccc1	CHO-K1 Ca antag 26
COc1ccc(N2CCN(C3CCCN(C(=O)CN4CCOC4=O)C3)CC2)cc1 (stereo not given)	none
CCN(CC)C(=O)c1cn(CCC#N)nc1-c1ccc(F)cc1	none
Cc1nc2ccc(NC(=S)NC(C)C)cc2nc1C	none
COC(=O)/C=C1\SC(=NC(=O)c2ccc(-c3ccccc3)cc2)NC1=O	none
Cc1noc(C)c1COc1ccccc1C(=O)NCCOc1ccccc1	none
CCN(CC)CCC/C(=N\O)C(O)(c1ccccc1)c1ccccc1	M1 antag 95.4
CCCN1CCc2c(sc(NC(=O)C3CCN(S(=O)(=O)c4cccs4)CC3)c2C(N)=O)C1	M1 antag 53.4, CHO-K1 Ca antag 28.8
Cn1c(=O)[nH]c(Nc2ccccc2)c([N+](=O)[O-])c1=O	none
O=C(NC1CCCCC1)c1cc(F)cc2c1OCOC2	none
Nc1c(Cl)ncnc1N/N=C/c1cccc(O)c1	none
CN(C)CC/C=C1/c2cc(F)ccc2CSc2ccc(F)cc21	M1 antag 100
COc1ccc(N2C(=O)CC(N3CCN(S(=O)(=O)c4cc(C)ccc4C)CC3)C2=O)cc1 (stereo not given)	M1 ag parental 16
O=C(Cn1nnc2ccccc2c1=O)NCC1CCC(C(=O)O)CC1 (stereo not given)	M1 ag parental 18
O=C(CC[C@H]1O[C@@H](n2cnc3c(NC(=O)c4ccccc4)ncnc32)[C@H](O)[C@@H]1O)NCC(F)(F)F	none
Cc1ccc(NC(=O)[C@@H]2CCCN2C(=O)c2cccs2)cc1S(=O)(=O)N1CCCCC1	none
CCn1ccc(C(=O)Nc2c(C)nn(Cc3c(F)c(F)c(F)c(F)c3F)c2C)n1	none
CCOC(=O)C1(C)CCN1C(=O)c1cc(F)ccc1C (stereo not given)	none
O=C(CC(c1ccc(F)cc1)c1ccco1)N1CCOCC1 (stereo not given)	M1 PAM 28.0
COc1ccc(S(=O)(=O)NC(=O)C2(C)CCN2C(=O)c2cccc(F)c2)cc1 (stereo not given)	none
C=CCn1c(O)c(C=Nc2ccccc2)sc1=S	CHO-K1 Ca antag 29
O=[N+]([O-])c1ccc(-c2nc(Nc3cccc(O)c3)c3ccccc3n2)cc1	M1 ag parental 20.3
CCOc1ccc(CCNC(=O)c2cccc(C#N)c2)cc1OCC	none
CC(C)CC[n+]1ccccc1/C=C/c1ccc(N(C)C)cc1	M1 antag 29
CCCNC(=O)Cn1c(=O)/c(=C/c2ccc(-c3ccc([N+](=O)[O-])cc3)o2)s/c1=C\C(=O)C(C)(C)C	M1 antag 65.0, CHRM1 agonist 73.5, CHO-K1 Ca antag 31.1, M1 ag parental 32.4
Cc1ccccc1N1C(=O)CC(N(O)c2ccccc2)C1=O (stereo not given)	none
Cc1ccc2cccc(NC(=S)NC(=O)c3ccn(C)n3)c2n1	none
Cc1cc2c(SCC(=O)NCC3CCCO3)ncnc2s1 (stereo not given)	none
CC(C)(C)NCc1cc(Cl)ccc1OCc1ccccc1F	M1 ag parental 15
Nc1cc(-c2ccccc2)n2c(n1)nc1ccccc12	M1 antag 92
Cc1ccc2cccc(NC(=S)NC(=O)c3c(Br)cnn3C)c2n1	CHO-K1 Ca antag 26
CN(C)S(=O)(=O)c1ccc(C(=O)NCCC(=O)N2CCCC2)cc1	none
